Measurements taken from PubChem BioAssay (NCATS).
Inconclusive results are not listed. Entries that show only a call come without a potency. The source made the active and inactive calls. Calls come from the whole dose curve; as a rule, active = well fitted curve in the direction sought with a large enough effect; inconclusive = small, poorly fitted or top-dose-only effect, or another doubt; inactive = no such curve, though single readings can be large; an effect the other way counts as inactive or inconclusive. *1 amine or outer side, *2 acyl side, *3 side chain or, on linkers, in order; H or OH if unused. Where a SMILES comes first, the peptide text is derived from it. Bridges are numbered along the chain shown (N, C = ends). Roman numbers before positions name the chains, in order. [ ]: non-standard residue; d: D form. ξ: configuration not given here. Actinocin(9to1) = Cc1c2oc3c(C)ccc(C(=O)[*:1])c3nc-2c(C(=O)[*:2])c(N)c1=O; ξNMeV = CNC(C(=O)O)C(C)C; ξV = CC(C)C(N)C(=O)O; Sar = CNCC(=O)O

Key:
[1] = system: Zika virus NS2B-NS3 protease (unlinked complex); experiment: Primary screen GU Rhodamine qHTS for Zika virus inhibitors: Unlinked NS2B-NS3 protease assay (AID 1347159); note: nearly all actives have a fitted effect of over 60% in size; note: potency is the fitted concentration of half-maximal effect
Procedure, shortened: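 Noncovalent NS2B hydrophilic domain–NS3 protease domain complex (25 nM) preincubated 15 min at room temperature with compounds (up to 114 microM) in 10 mM Tris-HCl pH 8.0, 0.01% Tween 20; 1.5 microM Rhodamine110 substrate added, fluorescence change over 15 min fitted to Hill equation.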

[2] = system: Zika virus NS2B-NS3 protease (linked construct); experiment: Primary screen NINDS Rhodamine qHTS for Zika virus inhibitors (AID 1347160); note: nearly all actives have a fitted effect of over 55% in size; note: potency is the fitted concentration of half-maximal effect
Procedure, shortened: (§1)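 Purified linked NS2B-NS3 protease (NS2B hydrophilic domain joined to NS3 protease by flexible linker), 25 nM in 10 mM Tris-HCl pH 8.0, 0.01% Tween 20. Compounds titrated, 15 min preincubation at room temperature; 1.5 microM Rhodamine110 substrate, FITC fluorescence change over 15 min.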

[3] = Confirmatory screen NINDS Rhodamine qHTS for Zika virus inhibitors (AID 1347161); conditions: purified enzyme assay, Rhodamine110 substrate fluorescence, 15 min; note: potency is the fitted concentration of half-maximal effect; nearly all actives have a fitted effect of over 60% in size
Procedure, shortened: as §1

[4] = Tertiary RLuc qRT-PCR qHTS assay for Zika virus inhibitors (AID 1347169); note: nearly all actives have a fitted effect of over 55% in size; note: potency is the fitted concentration of half-maximal effect
Procedure, shortened: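 Luminescence read-out: live-cell Renilla luciferase substrate applied to infected Vero cells, signal measured after 1-1.5 hrs. Cells had received compound before ZIKV-RLuc (Cambodian strain, MOI 1-2) infection and were incubated 48-72 hrs at 37 degrees C.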

[5] = OV-KATE Cancer Cell Toxicity qHTS against the NCATS CANVASS Library (AID 1347345)
Procedure, shortened: (§2)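 Viability was assessed by adding CellTiter-Glo reagent to treated cultures and reading luminescence after 15min at room temperature. Treatment lasted 72 h at 37 degrees C/5% CO2, using an 11-point series on 1000 cells/well.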

[6] = HPAF-II Cancer Cell Toxicity qHTS against the NCATS CANVASS Library (AID 1347346); note: nearly all actives have a fitted effect of over 55% in size; note: potency is the fitted concentration of half-maximal effect
Procedure, shortened: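 Cytotoxicity in HPAF-II pancreatic cancer cells: 72 h treatment across 11 concentrations, ATP-based CellTiter-Glo luminescence endpoint.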

[7] = UWB1.289 Cancer Cell Toxicity qHTS against the NCATS CANVASS Library (AID 1347347); note: series mostly up to about 38 µM; nearly all actives have a fitted effect of over 60% in size
Procedure, shortened: as §2

[8] = OV-SAHO Cancer Cell Toxicity qHTS against the NCATS CANVASS Library (AID 1347348); note: series mostly up to about 38 µM; nearly all actives have a fitted effect of over 55% in size
Procedure, shortened: as §2

[9] = SW1088 Cancer Cell Toxicity qHTS against the NCATS CANVASS Library (AID 1347350); conditions: outcome: dose series up to 38.3 µM; note: nearly all actives have a fitted effect of over 75% in size
Procedure, shortened: as §2

[10] = target: Lysine-specific demethylase 5B (Homo sapiens) (UniProt Q9UGL1); experiment: Optimization screen for KDM5B Histone Demethylases FDH coupled qHTS against the LOPAC library (AID 1347166)
Procedure, shortened: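 KDM5BDeltaAP (200nM final) preincubated 10 min with compound, then 12.5uM H3K4Me3, 25uM a-ketoglutarate, ascorbate, Fe(II), NAD+ and FDH added; 50mM HEPES pH 7.5, 0.01% Tween-20. NADH fluorescence (340/450 nm) change over 30 min, room temperature.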

[11] = Vero cells viability qHTS for Zika virus inhibitors (AID 1347167)
Procedure, shortened: (§3)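 Counter-screen for cytotoxicity of hits from NS2B-NS3 protease qHTS. Overnight-attached cells (2.5 x 10^5 cells/mL, DMEM/4% FBS) were dosed in titration, incubated 24 to 48 hours, then assayed by CellTiter Glo.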

[12] = HepG2 cells viability qHTS for Zika virus inhibitors (AID 1347168)
Procedure, shortened: as §3

Sequence of Lysine-specific demethylase 5B (Homo sapiens) (Q9UGL1 whole entry, looked up): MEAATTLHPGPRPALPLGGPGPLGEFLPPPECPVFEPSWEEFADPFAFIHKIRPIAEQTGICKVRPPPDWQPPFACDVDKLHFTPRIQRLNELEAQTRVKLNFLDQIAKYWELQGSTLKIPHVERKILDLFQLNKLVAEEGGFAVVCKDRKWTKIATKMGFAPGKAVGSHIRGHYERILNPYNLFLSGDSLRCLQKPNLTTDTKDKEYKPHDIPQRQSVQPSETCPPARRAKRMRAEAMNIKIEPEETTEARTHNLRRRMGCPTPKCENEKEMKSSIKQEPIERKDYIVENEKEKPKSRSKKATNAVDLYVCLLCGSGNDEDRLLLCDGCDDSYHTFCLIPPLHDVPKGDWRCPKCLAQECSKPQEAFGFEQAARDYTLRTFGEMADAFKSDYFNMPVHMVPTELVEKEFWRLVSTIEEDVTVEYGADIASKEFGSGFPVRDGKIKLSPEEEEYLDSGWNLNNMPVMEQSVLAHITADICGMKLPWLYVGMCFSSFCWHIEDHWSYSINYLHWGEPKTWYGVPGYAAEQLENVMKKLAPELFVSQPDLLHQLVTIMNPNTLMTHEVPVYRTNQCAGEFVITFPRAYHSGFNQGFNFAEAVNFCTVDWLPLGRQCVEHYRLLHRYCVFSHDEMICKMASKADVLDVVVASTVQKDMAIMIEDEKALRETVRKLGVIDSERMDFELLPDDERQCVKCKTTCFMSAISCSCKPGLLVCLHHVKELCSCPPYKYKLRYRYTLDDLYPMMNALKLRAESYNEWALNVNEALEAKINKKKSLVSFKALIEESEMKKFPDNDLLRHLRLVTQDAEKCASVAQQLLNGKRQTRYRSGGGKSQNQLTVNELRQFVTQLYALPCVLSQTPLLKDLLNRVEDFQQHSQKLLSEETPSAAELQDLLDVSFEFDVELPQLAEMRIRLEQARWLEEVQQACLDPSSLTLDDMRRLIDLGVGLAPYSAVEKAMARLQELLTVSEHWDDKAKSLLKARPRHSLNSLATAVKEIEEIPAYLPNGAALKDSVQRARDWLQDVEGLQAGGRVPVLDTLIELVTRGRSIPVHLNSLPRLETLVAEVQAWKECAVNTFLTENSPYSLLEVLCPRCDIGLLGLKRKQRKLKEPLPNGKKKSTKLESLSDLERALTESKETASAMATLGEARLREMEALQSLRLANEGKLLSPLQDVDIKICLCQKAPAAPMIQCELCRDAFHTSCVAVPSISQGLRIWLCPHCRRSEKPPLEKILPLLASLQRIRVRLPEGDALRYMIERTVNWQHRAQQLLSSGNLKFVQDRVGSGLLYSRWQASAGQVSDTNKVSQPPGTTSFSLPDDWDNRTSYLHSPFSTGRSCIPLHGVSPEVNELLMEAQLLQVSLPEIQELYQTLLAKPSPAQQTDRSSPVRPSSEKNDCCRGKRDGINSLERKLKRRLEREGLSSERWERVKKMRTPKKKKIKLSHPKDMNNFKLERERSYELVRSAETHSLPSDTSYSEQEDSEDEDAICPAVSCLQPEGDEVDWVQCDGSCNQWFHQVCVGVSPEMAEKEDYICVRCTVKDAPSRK

COc1c2c(c(C)c3c1C(=O)OC3)O[C@@]1(C)C[C@@H](O)[C@]34O[C@](OC)(CC[C@]3(C)[C@H]1C2)OC4(C)C
Potency [1]: inactive
Potency [2]: inactive

CC(=O)OC1C(O)C(C)=C(CCC(C)CC(=O)O)C2(C)CCCC(C)(C)C12 (stereo unspecified)
Potency [1]: inactive
Potency [2]: inactive

C=C[C@H]1[C@H](O[C@@H]2O[C@H](CO)[C@@H](O)[C@H](O)[C@H]2O)OC=C(C(=O)OC)[C@H]1C[C@@H]1N[C@H](C(=O)O)Cc2c1[nH]c1ccccc21
Potency [1]: inactive
Potency [2]: inactive

C=C1C[C@]23C[C@H]1CC[C@H]2[C@]1(C)CCC[C@@]2(CO)C(=O)O[C@H]([C@H]21)[C@@H]3O
Potency [1]: inactive
Potency [2]: inactive

Cc1cc(C)cc(NC(=O)Cc2ccc(OC(C)(C)C(=O)O)cc2)c1
Potency [1]: inactive
Potency [2]: inactive

O=C(OCC12OC1C=CC(OC(=O)c1ccccc1)C2O)c1ccccc1 (stereo unspecified)
Potency [1]: inactive
Potency [2]: inactive

C/C1=C\C[C@H](O[C@@H]2O[C@H](CO)[C@@H](O)[C@H](O)[C@H]2O)/C(C)=C/[C@H]2OC(=O)[C@H](C)[C@@H]2CC1
Potency [1]: inactive
Potency [2]: inactive

CC(NC(=O)CC(=O)O)c1nc2ccccc2c(=O)[nH]1 (stereo unspecified)
Potency [1]: 44.7 µM (active)
Potency [2]: 25.1 µM (active)

O=c1c2ccccc2nc2n1CCC2O (stereo unspecified)
Potency [1]: inactive
Potency [2]: inactive

CC(=O)O[C@@]1(C)C[C@@H](O)[C@]2(O)C=CO[C@@H](O[C@@H]3O[C@H](CO)[C@@H](O)[C@H](O)[C@H]3O)[C@@H]21
Potency [1]: inactive
Potency [2]: inactive

CC(C)Nc1cc(-c2c[nH]c(C(=O)N[C@H](CO)c3cccc(Cl)c3)c2)c(Cl)cn1
Potency [1]: 44.7 µM (active)
Potency [2]: inactive

CC1(CO)CC[C@]2(C(=O)O[C@@H]3O[C@H](CO)[C@@H](O)[C@H](O)[C@H]3O)CC[C@]3(C)C(=CCC4[C@@]5(C)C[C@H](O)[C@H](O[C@@H]6OC[C@@H](O)[C@H](O)[C@H]6O)[C@@](C)(CO)C5CC[C@]43C)C2C1 (stereo partly specified)
Potency [1]: inactive
Potency [2]: inactive

COc1ccccc1-n1c(SCC(=O)Nc2nc3ccc(C)cc3s2)nc2c(c1=O)SCC2
Potency [1]: inactive
Potency [2]: inactive

CC1(C)CCCC2(C)C(CO)C3CCC2C31 (stereo unspecified)
Potency [1]: inactive
Potency [2]: inactive

Cc1cn2c(N)c(Cl)cc(C(=O)NCC3CCN(CC(C)C)CC3)c2n1
Potency [1]: inactive
Potency [2]: inactive

C=C1CC[C@@H]2[C@](C)(CC[C@H](O)[C@@]2(C)CCC=C(C)C)[C@@H]1Cc1c[nH]c2ccccc12
Potency [1]: inactive
Potency [2]: inactive

COc1cc(/C=C/C(=O)OC2[C@H](O)CC(O)(C(=O)O)C[C@H]2O)ccc1O (stereo partly specified)
Potency [1]: inactive
Potency [2]: inactive

FC(F)(F)c1cc(C(F)(F)F)c2ccc3nc(-c4nnco4)cn3c2n1
Potency [1]: inactive
Potency [2]: inactive

CC1(C)CC2C3=CCC4C5(C)CCC(OC6OC(CO)C(O)C(OC7OC(CO)C(O)C(OC8OC(CO)C(O)C(OC9OC(COC%10OC(CO)C(O)C(O)C%10O)C(O)C(O)C9O)C8O)C7O)C6O)C(C)(C)C5CCC4(C)C3(C)CCC2(C(=O)O)CC1O (stereo unspecified)
Potency [3]: 7.42 µM (active)

CC(C)(O)/C=C1/C(=O)C(C)(C)C(=O)C(C)(C)C1(O)O[C@@H]1O[C@H](COC(=O)c2cc(O)c(O)c(O)c2)[C@@H](O)[C@H](O)[C@H]1O (stereo partly specified)
Potency [4]: inactive

CC1=C2C(=O)O[C@@H](c3ccoc3)[C@]2(C)CCC1
outcome [5]: inactive
Potency [6]: inactive
outcome [7]: inactive
outcome [8]: inactive
outcome [9]: inactive

C/C=C/C=C/C(CC(=O)O)Nc1ccc(C=O)cc1 (stereo unspecified)
outcome [5]: inactive
Potency [6]: 3.75 µM (active)
outcome [8]: inactive
outcome [9]: inactive

CN1Cc2c(N)cccc2C(c2ccccc2)C1 (stereo unspecified)
outcome [10]: inactive

Cc1c2oc3c(C)ccc(C(=O)N[C@@H]4C(=O)NC(C(C)C)C(=O)N5CCC[C@H]5C(=O)N(C)CC(=O)N(C)C(C(C)C)C(=O)O[C@@H]4C)c3nc-2c(C(=O)N[C@@H]2C(=O)NC(C(C)C)C(=O)N3CCC[C@H]3C(=O)N(C)CC(=O)N(C)C(C(C)C)C(=O)O[C@@H]2C)c(N)c1=O (stereo partly specified) (I: T[ξV]P[Sar][ξNMeV] / II: T[ξV]P[Sar][ξNMeV]; ester I:1-I:C, II:1-II:C; linker I:N-II:N via Actinocin(9to1))
outcome [11]: inactive
outcome [12]: inactive
Potency [4]: 0.208 µM (active)
